The whole screen tested about 370,000 compounds, of which about 2,600 (0.7%) were called active. The sample holds actives, similar compounds and a random draw of the others, so the mix is not that of the screen.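 The calls were made as follows: active = inhibition above a cutoff: mean of compounds within the control limits plus 3 SD of those (cut at about 17% in these data); inactive = the rest.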
What follows are compounds tested against Sialate O-acetylesterase (Homo sapiens) (UniProt Q9HAT2) (assay: blockers of sialate O-acetylesterase activity-probe labeling – biochemical, fluorescence polarization, FP-Rh probe, 1536-well HTS, primary screen (AID 1053197;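 also: 0% = plate median of compound wells and 100% = probe without SIAE protein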)). Details: SIAE FP-Rh probe binding, at 9.66 µM, hits give high values.
Sequence of Sialate O-acetylesterase (Homo sapiens) (Q9HAT2 whole entry, looked up): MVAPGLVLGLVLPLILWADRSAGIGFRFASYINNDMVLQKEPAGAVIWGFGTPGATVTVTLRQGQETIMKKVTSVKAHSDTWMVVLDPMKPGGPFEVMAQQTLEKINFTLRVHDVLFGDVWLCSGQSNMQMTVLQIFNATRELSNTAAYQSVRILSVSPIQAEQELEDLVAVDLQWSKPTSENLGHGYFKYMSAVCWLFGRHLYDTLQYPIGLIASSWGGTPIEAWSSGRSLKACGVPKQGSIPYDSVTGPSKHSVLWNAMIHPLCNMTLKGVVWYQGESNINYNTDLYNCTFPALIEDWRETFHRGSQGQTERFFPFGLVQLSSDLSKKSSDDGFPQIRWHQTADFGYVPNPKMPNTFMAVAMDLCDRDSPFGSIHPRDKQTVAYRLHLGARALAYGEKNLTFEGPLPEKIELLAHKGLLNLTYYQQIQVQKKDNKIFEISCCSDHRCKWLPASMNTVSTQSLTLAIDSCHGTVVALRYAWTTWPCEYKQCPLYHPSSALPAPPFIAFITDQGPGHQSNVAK

| Compound | inhibition |
| --- | --- |
| O=C(NNc1c2ccccc2nc2ccccc12)c1cc2ccccc2cc1O | 49.5% (active) |
| CCOC(=O)C(=O)N(Cc1ccccc1)c1ccccc1C(=O)Nc1cc(OC)ccc1OC | -7.2% (inactive) |
| Cc1[nH]c2ccccc2c1C(=O)CN1CC(C)CC(C)C1 (stereo unspecified) | -1.61% (inactive) |
| c1csc(-c2nnc(SCc3nc4ccccc4[nH]3)o2)c1 | -0.76% (inactive) |
| O=C(NCC1COc2ccccc2O1)c1ccc(NC(=O)c2cc(F)ccc2F)cc1 (stereo unspecified) | -1.61% (inactive) |
| Cc1c(C(C)c2ccccc2O)[nH]c2ccccc12 (stereo unspecified) | 3.42% (inactive) |
| Cc1cccc(NC(=O)C[C@H]2CC[C@H]3[C@@H](COc4ccc(NC(=O)Nc5ccccc5)cc4C(=O)N3C)O2)c1 | -1.56% (inactive) |
| C/C(=N\NC(=O)CNc1cccc2ccccc12)c1ccc(Br)s1 | -5.3% (inactive) |
| CC(C)CNC(=O)OCc1cn(Cc2ccc(F)cc2)nn1 | -8.33% (inactive) |
| CC(C)c1cc(C(=O)N/N=C/c2ccoc2)c(O)c(C(C)C)c1 | -13.5% (inactive) |
| O=C(N/N=C/c1sc(N2CCCCC2)nc1-c1cccs1)c1cccnc1 | 19.6% (active) |
| CCC[C@H]1C(=O)CC[C@@]23CCCN2C(=O)CCC[C@@H]13 | -0.79% (inactive) |
| CCOC(=O)C1=C(C)NC2=C(C(=O)CC(C)(C)C2)C1c1ccc2c(c1)OCO2 (stereo unspecified) | -1.17% (inactive) |
| COC(=O)CC1CCc2cc(C)cc(C(CC(C)C)NC(=O)[C@H](CC(C)C)NC(=O)OCc3ccccc3)c2O1 (stereo partly specified) | 4.19% (inactive) |
| COC(=O)C12C=C3CC(c4ccccc4)=C3C(=O)N1Cc1[nH]c3ccccc3c1C2 (stereo unspecified) | 5.02% (inactive) |
| COC(=O)C1CN(CCc2ccccc2)CCS(=O)(=O)N1Cc1ccc(F)cc1 (stereo unspecified) | 4.17% (inactive) |
| O=C(Nc1cccc(Cc2ccccc2)c1)Nc1ccc2nc([C@@H]3O[C@H](CO)[C@@H](O)[C@H](O)[C@H]3O)[nH]c2c1 | 21% (active) |
| COc1ccc(-n2c(SCC(=O)Nc3ccc(C)c(Cl)c3)nc3ccccc3c2=O)cc1 | -5.2% (inactive) |
| Cc1[nH]c2ccccc2c1C(=O)CSCC(=O)O | 30.1% (active) |
| CC[C@@H](CCC(=O)N(c1ccccc1)c1ccccc1)C1CC1 | -1.88% (inactive) |
| COc1ccc(NS(=O)(=O)c2ccc(N3CCOCC3)c(NC(=O)c3ccccc3Br)c2)cc1 | -4.27% (inactive) |
| C[C@@H](NC(=O)c1ccccc1OCC(=O)Nc1ccc(I)cc1)C(=O)N(C)Cc1ccccc1 | -10.2% (inactive) |
| Oc1ccc(N=Cc2c(O)ccc3ccccc23)cc1 | 21% (active) |
| COc1ccc(C2Nc3ccccc3C(=O)N2Cc2cccs2)cc1COc1c(C)cccc1C (stereo unspecified) | -4.49% (inactive) |
| Cc1ccc(-n2c(SCC(=O)Nc3ccc(S(=O)(=O)Nc4nccs4)cc3)nnc2-c2ccccn2)cc1 | -6.07% (inactive) |
| N#CCC[C@H]1CC[C@]2(CCCN(Cc3ccc(Cl)cc3)C2)O1 | 1.15% (inactive) |

— PubChem BioAssay AID1053197 (The Scripps Research Institute Molecular Screening Center, 2014)
